How the values were obtained:
Experiment in all cases: log2 ratio of Biotin-Ahx-Ub-VS probe labelling (fragment/DMSO); higher = less target engagement (more negative = stronger competition), active = hit call of the paper (q ≤ 0.05, log2 ratio ≤ -1)
Conditions in all cases: compound concentration: 200 uM; treatment time: 3 h
OTUD6B = biological target: T1, OTUD6B (UniProt Q8N6M0)
T1 sequence (whole entry): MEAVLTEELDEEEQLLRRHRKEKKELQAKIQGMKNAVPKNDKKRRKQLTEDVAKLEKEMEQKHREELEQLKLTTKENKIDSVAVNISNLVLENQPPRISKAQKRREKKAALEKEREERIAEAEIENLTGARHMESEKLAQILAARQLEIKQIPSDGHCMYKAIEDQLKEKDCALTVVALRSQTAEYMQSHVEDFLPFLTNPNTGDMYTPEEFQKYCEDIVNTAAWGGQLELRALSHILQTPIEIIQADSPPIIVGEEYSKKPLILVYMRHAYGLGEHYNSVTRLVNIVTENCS
Summary of the method: (§1)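 Fragment (200 µM) or vehicle was incubated for 3 h with triplicate HEK293T lysate samples of 495 µg, which were then treated with Biotin-Ahx-Ub-VS at 0.5 µM final for 1 h. Labelled DUBs were enriched on NeutrAvidin, digested with LysC and trypsin, and analysed by diaPASEF LC-MS/MS. Values are average log2 fragment/vehicle ratios from an unpaired t-test on global-median-normalised Spectronaut label-free quantities, using proteins with ≥2 unique peptides.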

OTUD7B = biological target: T2, OTUD7B (UniProt Q6GQQ9)
T2 sequence (whole entry): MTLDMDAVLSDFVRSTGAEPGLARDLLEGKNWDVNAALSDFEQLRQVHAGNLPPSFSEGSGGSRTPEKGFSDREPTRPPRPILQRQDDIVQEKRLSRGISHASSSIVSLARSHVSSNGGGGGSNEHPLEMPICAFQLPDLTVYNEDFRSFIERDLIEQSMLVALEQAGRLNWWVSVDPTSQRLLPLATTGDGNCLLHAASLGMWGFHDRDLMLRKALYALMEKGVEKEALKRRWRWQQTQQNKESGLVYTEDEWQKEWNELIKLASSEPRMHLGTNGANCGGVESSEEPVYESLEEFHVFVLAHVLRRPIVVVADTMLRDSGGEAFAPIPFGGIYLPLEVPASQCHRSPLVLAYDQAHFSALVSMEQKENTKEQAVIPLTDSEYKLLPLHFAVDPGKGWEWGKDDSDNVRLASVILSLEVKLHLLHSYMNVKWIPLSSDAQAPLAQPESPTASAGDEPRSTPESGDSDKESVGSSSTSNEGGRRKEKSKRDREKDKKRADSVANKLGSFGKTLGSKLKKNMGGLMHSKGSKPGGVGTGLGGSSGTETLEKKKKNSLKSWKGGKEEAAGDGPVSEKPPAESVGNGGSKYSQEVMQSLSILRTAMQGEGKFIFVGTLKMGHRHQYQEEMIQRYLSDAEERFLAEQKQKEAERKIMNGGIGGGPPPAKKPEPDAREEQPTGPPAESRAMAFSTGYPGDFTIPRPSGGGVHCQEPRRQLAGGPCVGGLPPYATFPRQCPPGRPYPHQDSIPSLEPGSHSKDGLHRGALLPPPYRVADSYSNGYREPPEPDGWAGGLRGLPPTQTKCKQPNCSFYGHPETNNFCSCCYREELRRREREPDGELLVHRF
Summary of the method: as §1

PRPF8 = PRPF8 (UniProt Q6P2Q9)
Summary of the method: as §1

PSMD7 = biological target: T3, PSMD7 (UniProt P51665)
T3 sequence (whole entry): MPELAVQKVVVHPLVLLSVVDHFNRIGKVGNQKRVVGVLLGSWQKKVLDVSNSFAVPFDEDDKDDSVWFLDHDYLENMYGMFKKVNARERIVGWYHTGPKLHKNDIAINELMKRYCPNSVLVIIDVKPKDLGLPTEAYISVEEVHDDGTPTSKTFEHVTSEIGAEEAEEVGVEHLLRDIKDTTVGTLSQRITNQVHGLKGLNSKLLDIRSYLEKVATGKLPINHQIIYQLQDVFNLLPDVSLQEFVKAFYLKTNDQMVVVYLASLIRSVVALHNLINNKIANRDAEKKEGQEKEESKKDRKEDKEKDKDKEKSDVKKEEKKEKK
Summary of the method: as §1

UCHL1 = UCHL1 (UniProt P09936)
UCHL1, sequence (P09936 whole entry, looked up): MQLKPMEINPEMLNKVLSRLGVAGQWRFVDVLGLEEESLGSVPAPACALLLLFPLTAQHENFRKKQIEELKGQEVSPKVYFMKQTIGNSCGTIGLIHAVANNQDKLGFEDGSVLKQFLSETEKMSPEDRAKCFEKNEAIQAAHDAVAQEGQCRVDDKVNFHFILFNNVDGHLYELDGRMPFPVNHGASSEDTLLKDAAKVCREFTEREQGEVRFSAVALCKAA
Summary of the method: as §1

UCHL3 = biological target: T4, UCHL3 (UniProt P15374)
T4 sequence (whole entry): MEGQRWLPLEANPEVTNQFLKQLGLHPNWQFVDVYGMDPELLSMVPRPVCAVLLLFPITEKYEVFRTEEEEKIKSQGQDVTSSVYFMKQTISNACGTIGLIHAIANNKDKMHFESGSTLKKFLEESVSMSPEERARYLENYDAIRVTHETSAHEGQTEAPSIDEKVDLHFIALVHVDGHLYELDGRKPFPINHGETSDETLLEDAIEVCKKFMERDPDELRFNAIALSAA
Summary of the method: as §1

UCHL5 = biological target: T5, UCHL5 (UniProt Q9Y5K5)
T5 sequence (whole entry): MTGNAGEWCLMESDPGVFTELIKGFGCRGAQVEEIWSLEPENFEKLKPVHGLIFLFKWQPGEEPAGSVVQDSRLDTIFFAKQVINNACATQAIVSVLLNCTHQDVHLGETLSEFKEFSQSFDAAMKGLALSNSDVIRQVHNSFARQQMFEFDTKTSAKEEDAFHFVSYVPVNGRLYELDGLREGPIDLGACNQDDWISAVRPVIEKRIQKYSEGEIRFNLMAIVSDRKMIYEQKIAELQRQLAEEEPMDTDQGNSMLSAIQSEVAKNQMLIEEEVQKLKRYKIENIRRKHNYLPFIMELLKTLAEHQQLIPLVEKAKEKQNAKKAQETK
Summary of the method: as §1

USP10 = USP10 (UniProt Q14694)
USP10, sequence (Q14694 whole entry): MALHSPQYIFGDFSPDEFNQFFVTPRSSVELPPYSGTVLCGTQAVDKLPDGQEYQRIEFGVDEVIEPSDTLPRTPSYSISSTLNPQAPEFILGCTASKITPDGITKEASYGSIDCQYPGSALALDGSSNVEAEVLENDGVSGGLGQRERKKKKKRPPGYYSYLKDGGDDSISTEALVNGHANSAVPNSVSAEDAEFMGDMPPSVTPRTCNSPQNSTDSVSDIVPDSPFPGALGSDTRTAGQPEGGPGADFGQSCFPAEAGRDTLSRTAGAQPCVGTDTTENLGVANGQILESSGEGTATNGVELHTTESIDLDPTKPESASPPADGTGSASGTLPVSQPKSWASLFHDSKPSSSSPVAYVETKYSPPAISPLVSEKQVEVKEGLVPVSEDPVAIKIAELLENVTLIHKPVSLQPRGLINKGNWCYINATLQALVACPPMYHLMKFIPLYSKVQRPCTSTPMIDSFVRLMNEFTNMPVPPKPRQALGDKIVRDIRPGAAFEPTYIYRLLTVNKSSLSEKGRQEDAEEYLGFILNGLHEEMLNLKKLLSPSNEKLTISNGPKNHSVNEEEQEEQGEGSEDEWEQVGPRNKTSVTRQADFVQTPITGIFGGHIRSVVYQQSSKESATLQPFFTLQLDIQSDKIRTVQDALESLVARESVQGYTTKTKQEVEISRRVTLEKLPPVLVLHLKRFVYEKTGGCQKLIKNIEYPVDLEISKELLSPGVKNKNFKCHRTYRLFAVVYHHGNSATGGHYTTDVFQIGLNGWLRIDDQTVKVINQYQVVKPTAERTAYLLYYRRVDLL
Summary of the method: as §1

USP15 = biological target: T6, USP15 (UniProt Q9Y4E8)
T6 sequence (whole entry): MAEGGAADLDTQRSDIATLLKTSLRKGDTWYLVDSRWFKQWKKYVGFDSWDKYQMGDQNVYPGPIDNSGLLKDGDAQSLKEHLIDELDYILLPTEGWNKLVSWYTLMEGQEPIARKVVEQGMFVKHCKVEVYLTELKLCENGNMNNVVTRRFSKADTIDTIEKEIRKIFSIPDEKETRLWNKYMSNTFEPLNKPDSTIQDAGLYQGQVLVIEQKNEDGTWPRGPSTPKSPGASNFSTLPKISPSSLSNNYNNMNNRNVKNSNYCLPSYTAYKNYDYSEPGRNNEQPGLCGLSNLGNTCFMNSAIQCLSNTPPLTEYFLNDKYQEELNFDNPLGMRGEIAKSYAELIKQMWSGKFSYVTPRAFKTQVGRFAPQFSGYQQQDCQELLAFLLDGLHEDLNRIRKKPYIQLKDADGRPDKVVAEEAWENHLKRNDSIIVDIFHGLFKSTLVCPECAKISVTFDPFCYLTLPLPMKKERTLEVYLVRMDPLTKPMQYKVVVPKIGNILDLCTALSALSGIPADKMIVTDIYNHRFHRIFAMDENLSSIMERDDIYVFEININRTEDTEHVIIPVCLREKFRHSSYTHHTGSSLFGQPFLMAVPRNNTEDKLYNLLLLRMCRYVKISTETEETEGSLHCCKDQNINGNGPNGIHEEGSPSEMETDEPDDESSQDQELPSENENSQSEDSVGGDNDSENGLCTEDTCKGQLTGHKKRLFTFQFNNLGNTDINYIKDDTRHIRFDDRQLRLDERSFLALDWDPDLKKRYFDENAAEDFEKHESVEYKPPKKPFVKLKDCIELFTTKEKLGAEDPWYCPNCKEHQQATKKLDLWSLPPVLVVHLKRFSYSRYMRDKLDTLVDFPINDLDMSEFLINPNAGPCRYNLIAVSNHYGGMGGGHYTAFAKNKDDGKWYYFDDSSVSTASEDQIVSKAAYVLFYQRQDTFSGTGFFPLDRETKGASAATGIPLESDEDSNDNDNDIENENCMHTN
Summary of the method: as §1

USP16 = USP16 (UniProt Q9Y5T5)
USP16, sequence (Q9Y5T5 whole entry, looked up): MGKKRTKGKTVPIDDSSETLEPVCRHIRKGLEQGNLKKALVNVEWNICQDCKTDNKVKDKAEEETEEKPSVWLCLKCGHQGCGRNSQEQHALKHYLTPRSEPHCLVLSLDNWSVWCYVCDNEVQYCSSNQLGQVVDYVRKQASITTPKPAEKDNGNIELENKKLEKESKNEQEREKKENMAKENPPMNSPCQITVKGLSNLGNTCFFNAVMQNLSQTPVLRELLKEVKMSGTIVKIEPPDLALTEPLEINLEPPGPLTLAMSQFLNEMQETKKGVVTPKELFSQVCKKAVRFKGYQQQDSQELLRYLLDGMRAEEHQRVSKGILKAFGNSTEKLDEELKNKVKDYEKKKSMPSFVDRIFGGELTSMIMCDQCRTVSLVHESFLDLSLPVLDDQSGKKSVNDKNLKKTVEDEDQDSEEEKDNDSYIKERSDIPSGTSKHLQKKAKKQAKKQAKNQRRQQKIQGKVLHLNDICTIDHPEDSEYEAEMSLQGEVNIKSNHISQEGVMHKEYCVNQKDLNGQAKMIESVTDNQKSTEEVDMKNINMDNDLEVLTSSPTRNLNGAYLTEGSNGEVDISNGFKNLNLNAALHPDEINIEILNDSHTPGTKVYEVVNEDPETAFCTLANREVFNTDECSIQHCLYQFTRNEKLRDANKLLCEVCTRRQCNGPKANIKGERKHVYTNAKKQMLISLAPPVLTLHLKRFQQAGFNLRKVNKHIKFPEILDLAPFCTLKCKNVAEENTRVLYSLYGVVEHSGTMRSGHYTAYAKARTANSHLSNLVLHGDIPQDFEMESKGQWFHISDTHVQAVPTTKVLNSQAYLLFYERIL
Summary of the method: as §1

Measured: log2 ratio of Biotin-Ahx-Ub-VS probe labelling

Cl.O=C(CCl)N1CC(c2ccc(Br)cn2)C1
active: OTUD7B -1.18 | UCHL1 -1.41
inactive: OTUD6B -0.116 | PRPF8 0.0941 | PSMD7 -0.394 | UCHL3 -0.211 | UCHL5 -0.254 | USP10 -0.0353 | USP15 -0.409 | USP16 -0.253

Reference: the supplement of paper PMC11732987, “Enantioselective OTUD7B fragment discovery through chemoproteomics screening and high-throughput optimisation” (Communications Chemistry, 2025)
